Screening results: PubChem BioAssay, National Center for Advancing Translational Sciences (NCATS)
This excerpt belongs to a sample that is enriched for hits.
DT40 TDP1 no CPT: qHTS for Inhibitors of human tyrosyl-DNA phosphodiesterase 1 (TDP1): qHTS in cells in absence of CPT | DT40 Tdp1-/- hTDP1 cells, no CPT, ATP luminescence, 48 h | Potency, µM (highest dose often 46.2 µM), actives largely listed as inhibitors | 15% of 420,000 active; note: nearly all actives have a fitted effect of over 55% in size
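Seeded 400 DT40-hTDP1 cells/well (vehicle DMSO, no 20 nM CPT); pinned compounds; ≥48 hr at 37 °C; CellTiter-Glo luminescence as viability measure.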
12-LOX inh: blocks human arachidonate 12S-lipoxygenase; purified 12hLO, xylenol orange hydroperoxide absorbance; Potency, µM (highest dose often 108 µM), hits mostly inhibitors; 1.1% of 580,000 active; AID 1671190
Target sequence (P18054 whole entry, looked up): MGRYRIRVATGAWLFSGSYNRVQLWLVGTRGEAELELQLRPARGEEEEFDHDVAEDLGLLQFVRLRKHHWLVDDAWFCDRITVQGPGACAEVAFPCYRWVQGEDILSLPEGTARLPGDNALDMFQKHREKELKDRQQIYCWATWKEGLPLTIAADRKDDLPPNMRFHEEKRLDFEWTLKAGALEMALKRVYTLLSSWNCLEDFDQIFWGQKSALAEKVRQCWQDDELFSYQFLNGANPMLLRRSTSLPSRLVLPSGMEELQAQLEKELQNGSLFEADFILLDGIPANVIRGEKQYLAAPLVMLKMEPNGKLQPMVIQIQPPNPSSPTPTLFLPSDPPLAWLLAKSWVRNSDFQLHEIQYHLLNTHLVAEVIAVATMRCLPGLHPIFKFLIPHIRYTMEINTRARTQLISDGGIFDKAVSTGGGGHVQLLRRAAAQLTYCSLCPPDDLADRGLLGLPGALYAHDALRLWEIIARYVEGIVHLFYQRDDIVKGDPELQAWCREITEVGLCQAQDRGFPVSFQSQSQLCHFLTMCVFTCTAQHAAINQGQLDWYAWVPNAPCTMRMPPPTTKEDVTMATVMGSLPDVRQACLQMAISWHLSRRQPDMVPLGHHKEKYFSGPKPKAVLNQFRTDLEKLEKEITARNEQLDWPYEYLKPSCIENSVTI
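Hydroperoxide product was detected by ferrous iron/xylenol orange as the 573 to 405 nm absorbance ratio. Arachidonic acid at 40 uM (final) was turned over for 30 min at room temperature by 150 nM human 12hLO, pH 7.0 Hepes buffer, after 15 min compound preincubation.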
DT40 TDP1 CPT: DT40-hTDP1 cell growth loss with CPT | AID 686979 | 12% of 420,000 active | Potency, µM (highest dose often 46.2 µM), actives largely listed as inhibitors | chicken DT40 Tdp1-/-;hTDP1 cells + 20 nM CPT, ATP luminescence, 48 h; note: nearly all actives have a fitted effect of over 55% in size
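Cell growth measured by CellTiter-Glo luminescence after a minimum 48 h, 37 C compound exposure with 20 nM CPT in Tdp1-knockout DT40 cells stably expressing hTDP1, seeded 400/well; qHTS titration format.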
HT1080-NT tox: kills 2HG-producing HT-1080-NT fibrosarcoma cells. HT-1080-NT fibrosarcoma viability, CellTiter-Glo ATP luminescence, 48 h. Potency, µM (top dose mostly 46.1 µM), most hits filed as cytotoxic. 1.6% of 360,000 active. AID 686970;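 note: NT is the 2HG producing partner of a matched IDH1 knockdown line; nearly all actives have a fitted effect of over 55% in size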
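Toxicity toward the 2HG-producing NT line was scored as %Activity, normalised to DMSO and no-cell wells, from CellTiter-Glo luminescence after 48 hours' treatment.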
HT1080 IDH1KD tx: kills HT-1080 cells with IDH1 knockdown; Potency, µM (series often up to 46.1 µM), usual class: cytotoxic; 2% of 360,000 active; AID 686971; HT-1080 IDH1 knockdown viability, ATP luminescence, 48 h
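Viability of IDH1-knockdown HT-1080 fibrosarcoma cells was assessed by CellTiter-Glo after 48 h at 37 °C with titrated compound; concentration-effect curves were classified by fit quality and response size.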
IL-1B inflam inh: blocks inflammasome-driven IL-1 beta release. AID 743279. THP-1 LPS/ATP IL-1B secretion, AlphaLISA, 16 h; hits give low values. 4.7% of 360,000 active. activity change, % at 57.5 µM; in the data active = activity change below about -50%; inconclusive = mostly about -30% to -49%
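THP-1 cells pretreated 1 hr with compounds (up to 57.5 uM final), then stimulated with LPS (250 ng/mL final) plus ATP (1.25 mM final); secreted IL-1B measured by AlphaLISA after 16 hr, decreased signal indicating inhibition.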
Numbers stand for hits; i = inactive; ? = inconclusive; nt = not tested or not shown; [ ] = dose if it differs, or a comment. Unless noted, calls come from the whole dose curve; as a rule, active = well fitted curve in the direction sought with a large enough effect; inconclusive = small, poorly fitted or top-dose-only effect, or another doubt; inactive = no such curve, though single readings can be large; an effect the other way counts as inactive or inconclusive.

SMILES	DT40 TDP1 no CPT	12-LOX inh	DT40 TDP1 CPT	HT1080-NT tox	HT1080 IDH1KD tx	IL-1B inflam inh
O=C1NC(Cc2ccc(O)cc2)c2nc3cc(Cl)ccc3c(=O)n2-c2cc(Cl)ccc21 (stereo not drawn)	?	?	?	i	?	-71
CN(C)CCNC(=O)c1cccc(-c2cnc3ccc(-c4cccc(F)c4)nn23)c1	nt	i	nt	nt	nt	nt
O=C1CN(C(=O)c2cccc(Br)c2)c2ccccc2N1	12µM	i	15µM	15µM	?	i
Cc1ccc(CNc2ncnc3onc(C)c23)cc1	15µM	i	16µM	nt	nt	nt
Cc1nn2c(-c3cccc(NC(=O)CSc4nc5ccccc5o4)c3)nnc2c2ccccc12	7.3µM	i	12µM	i	i	i
CC(C)(C)c1cc(C[C@@H]2C[C@H](NCc3ccccn3)C2(C)C)no1	nt	i	nt	nt	nt	nt
CN(C)c1ccc(O)c2c1CC1CC3[C@@H](N(C)C)C(=O)C(C(N)=O)C(=O)[C@]3(O)C(=O)C1C2=O (stereo partly drawn)	4.11µM	i	6.51µM	nt	nt	i
NC(=O)C1CCN(C(=O)C2CCN(S(=O)(=O)Cc3c(F)cccc3Cl)CC2)CC1	nt	i	nt	nt	nt	nt
C=CCc1ccccc1OCCSc1nc(-c2cccs2)nc2cc(=O)[nH]n12	?	i	?	nt	nt	nt
CCOC(=O)C1CCCN(S(=O)(=O)CCNC(=O)c2ccc3c(c2)OCO3)C1 (stereo not drawn)	i	i	i	i	i	-73
CCN(CC(=O)Nc1c(F)cccc1F)C(=O)c1cccc(S(=O)(=O)N(C)c2ccccc2)c1	14.6µM	i	13µM	i	i	i
Cc1sc2ncnc(SCc3ccco3)c2c1C	?	i	?	i	i	i
O=S(=O)(N[C@H]1CO[C@H]2[C@@H]1OC[C@@H]2n1cc(CC2CCCCC2)nn1)c1cccs1	nt	i	nt	nt	nt	nt
O=C(N/N=C/c1ccco1)c1ccc(OCc2ccccc2)cc1	i	i	i	i	i	i
COc1cc(C)c(CN2CCC(Cc3ccccc3)CC2)cc1C	?	?	?	i	i	?
Cn1nccc1-c1ncc2c(n1)OCCN(c1cccc(C(F)(F)F)c1)C2=O	nt	i	nt	nt	nt	nt
O=C(CSc1cc(Cl)ccc1Cl)NC1CCS(=O)(=O)C1 (stereo not drawn)	nt	i	nt	nt	nt	nt
COc1ccc(NS(=O)(=O)c2ccc(N3CCCC3=O)cc2)cn1	6.5µM	i	4.6µM	15µM	18µM	i
COc1cccc(-c2noc(CC3CCN(C(=O)c4ccc(N(C)C)cc4)CC3)n2)c1	nt	i	nt	nt	nt	nt
COc1ccc2[nH]c(C)c(CCNC(=S)Nc3ccccc3OC)c2c1	23µM	?	18µM	i	i	i
CNc1cc(C(=O)O)nc2ccccc12	1.12µM	nt	0.891µM	nt	nt	nt
COc1ccc(C(=O)N/C(=C\c2ccc(-c3cccc([N+](=O)[O-])c3)o2)C(=O)NCCCN2CCOCC2)cc1	16µM	?	?	?	?	i
COCCNc1nc(-c2ccc(OC)cc2C)c2sc(-c3ccccc3)cc2n1	16.4µM	?	20.6µM	?	?	i
CSc1cccc(NS(=O)(=O)c2ccc3c(c2)CCN3C(C)=O)c1	3.7µM	i	9.2µM	i	i	i
O=C(c1ccc(CS(=O)Cc2ccc(Cl)cc2)o1)N1CCN(c2ccc(F)cc2)CC1 (stereo not drawn)	i	i	?	i	i	?
SMILES	DT40 TDP1 no CPT	12-LOX inh	DT40 TDP1 CPT	HT1080-NT tox	HT1080 IDH1KD tx	IL-1B inflam inh
Cc1ccc(C)c(N(CC(=O)Nc2ccccc2C(=O)NCc2ccco2)S(=O)(=O)c2ccccc2)c1	16µM	i	?	i	i	i
O=C(c1ccccc1F)N1CCC2(CC(c3cccc(C(F)(F)F)c3)=NO2)C1 (stereo not drawn)	nt	i[6.33 µM]	nt	nt	nt	nt
COc1cc2c(cc1OC)C(COc1ccc3c(C)cc(=O)oc3c1)N(C(=O)c1cccc(C)c1)CC2 (stereo not drawn)	6.5µM	?	?	nt	nt	nt
CC(Oc1cccc(Cl)c1)C(=O)Nc1cc(S(=O)(=O)N2CCOCC2)ccc1N1CCCC1 (stereo not drawn)	?	?	i	i	i	i
Cc1nc2ccc(C(=O)N(C)Cc3ccc(C(N)=O)cc3)cc2nc1C	nt	i	nt	nt	nt	nt
CC1CCN(C(=O)c2ccc3c(c2)N(Cc2ccccc2)C(=O)c2ccccc2S3(=O)=O)CC1	16µM	i	?	nt	nt	nt
Cn1c(=O)c2c(SCC(=O)NCc3ccco3)nc(-c3cccc(F)c3)nc2n(C)c1=O	i	i	i	nt	nt	nt
CN(Cc1ccc(F)cc1F)S(=O)(=O)c1cccc2nsnc12	nt	i	nt	nt	nt	nt
CC1Sc2ccc(S(=O)(=O)CCC(=O)N(C)Cc3ccccc3)cc2NC1=O (stereo not drawn)	?	i	18µM	i	i	i
COCCN1CCn2c(nc3cc(C(=O)NC(C)C)ccc32)C1	nt	i	nt	nt	nt	nt
O=C(c1ccc(F)cc1)N1CCc2c([nH]c3ccccc23)C1c1ccc(Cl)cc1 (stereo not drawn)	?	i	?	nt	nt	nt
CCn1c(COc2cc(C)c(Cl)c(C)c2)n[nH]c1=S	nt	i	nt	nt	nt	nt
O=C(Nc1cccc(-c2nc3ncccc3o2)c1)c1sc2cc(Cl)ccc2c1Cl	?	i	?	i	i	i
COc1ccc(N2CC(O)(c3ccc(F)cc3)[N+]3=C2CCCC3)cc1 (stereo not drawn)	?	i	?	i	i	i
COC(=O)C[C@H]1c2cc(C(F)(F)F)ccc2S(=O)(=O)N1C1CCCC1	?	i	23µM	i	i	i
CCCNC(=O)c1c(N)n(-c2ccc3c(c2)OCO3)c2nc3ccccc3nc12	15µM	i	8.2µM	i	i	i
CCC[N+](C)(C)c1ccc(/C=C/c2ccnc3ccccc23)cc1	0.18µM	nt	0.025µM	nt	nt	nt
COc1ccccc1C1C=C(c2ccc(C(C)C)cc2)Nc2nnnn21 (stereo not drawn)	?	i	?	nt	nt	nt
Cc1ccc(/C=C/C(=O)OC(C)C(=O)c2ccc(C)c(C)c2)o1 (stereo not drawn)	nt	6.3µM	nt	nt	nt	nt
CC1(C)Cc2ccccc2C(=O)N1	i	i	i	i	i	i
Cc1ccc(C(=O)Nc2cccnc2)cc1[N+](=O)[O-]	i	i	i	i	i	i
O=C(COC(=O)c1ccccc1Sc1ccc(C(F)(F)F)cc1[N+](=O)[O-])NC12CC3CC(CC(C3)C1)C2	nt	i	nt	nt	nt	nt
COc1ccc2cc(C(=O)N(C)C3CCS(=O)(=O)C3)[nH]c2c1 (stereo not drawn)	nt	i	nt	nt	nt	nt
Cc1ccc(CNC(=O)CCSCc2cnn(-c3ccccc3)c2-n2cccc2)cc1	15µM	?	18µM	nt	nt	nt
CCCCn1c(=O)[nH]c(=O)c2c1nc(COC(=O)C=C(C)C)n2CC	nt	i	nt	nt	nt	nt
CCN(CC(=O)Nc1ccc(NC(C)=O)cc1)Cc1coc(-c2ccccc2)n1	nt	i	nt	nt	nt	nt
COc1ccc(S(=O)(=O)n2oc(=O)cc2-c2ccccc2)cc1	i	?	i	i	i	i
